# The panel holds about 83,000 compounds, 20% with a hit somewhere; the sample as a whole holds those more often.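 Values shown are percent growth following 48 h exposure of cells in 96-well plates to a single concentration of compound; below 10 was considered active.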 A number with no mark means an inactive call. Calls of active or inactive are those of the source.
# System: MDA-MB-468 breast
# Experiment: NCI-60 one-dose screen, 48 h (100 = growth as untreated, 0 = no growth, -100 = all killed)
# Settings: 10 µM unless noted
row,Compound,growth
1,Cc1c(Cl)cccc1C(=O)Nc1nc2c(s1)CN(C(=O)c1ccc(C(F)(F)F)cc1)CC2,17.7%
2,O=C(CN1C=NC2C(N3CCOCC3)=NC=NC21)c1cccc2ccccc12 (stereo not drawn),85.9%
3,Cn1nnnc1-c1ccc(N)cc1,117%
4,Brc1c[n+](Cc2ccc3ccccc3c2)cn1Cc1ccc2ccccc2c1,-29.1% (active)
5,CC(C)(C)OC(=O)NC(CSCc1ccccc1)C(=O)ON1C(=O)CCC1=O (stereo not drawn),115%
6,O=C(/C=C/C12c3ccccc3C(c3ccccc31)C1C(=O)NC(=O)C12)c1ccc(Br)cc1 (stereo not drawn),42.7%
7,COc1ccc(-c2nc(N/N=C/c3ccco3)nc(N3CCOCC3)c2C#N)cc1,36%
8,N#Cc1ccc(O)c(C2=NCC(c3cccc(Oc4ccccc4)c3)O2)c1 (stereo not drawn),27%

# Source: PubChem BioAssay (NCI)
